# Assays:
# Assay in all cases: DAPPL (digital affinity profiling via proximity ligation, sequencing); 10 mM Tris-HCl pH 7.5, 50 mM NaCl, 1 mM DTT, 4% glycerol, room temperature, 30 min; GST-TFs on glutathione beads, 16-mer random dsDNA library, 0.1% formaldehyde crosslink after washing; high values mean tight binding
# Settings in all cases: protein: recombinant; tags: N-terminal GST; dsDNA, one strand shown
# ELK1 = target: T1, ELK1 (Homo sapiens, UniProt P19419 1-428)
# T1 sequence: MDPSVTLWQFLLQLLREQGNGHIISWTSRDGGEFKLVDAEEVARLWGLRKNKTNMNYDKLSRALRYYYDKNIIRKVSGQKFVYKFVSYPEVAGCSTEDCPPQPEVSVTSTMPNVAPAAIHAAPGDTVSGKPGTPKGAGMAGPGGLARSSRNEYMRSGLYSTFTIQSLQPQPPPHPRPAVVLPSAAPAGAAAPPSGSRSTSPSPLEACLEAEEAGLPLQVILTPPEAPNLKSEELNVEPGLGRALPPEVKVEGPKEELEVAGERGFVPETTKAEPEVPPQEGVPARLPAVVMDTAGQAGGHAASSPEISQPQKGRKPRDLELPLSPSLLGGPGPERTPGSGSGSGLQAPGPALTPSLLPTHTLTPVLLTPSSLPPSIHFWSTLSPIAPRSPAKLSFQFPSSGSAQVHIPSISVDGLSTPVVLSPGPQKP
# Procedure, shortened: (§1)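 Pools were built from human transcription factors expressed in yeast as GST fusions, captured on glutathione beads and DNA-barcoded, along with a tag-only sample. Incubation with 200 nmole of a 16-mer random double-stranded DNA library lasted 30 min at room temperature in Tris/NaCl/DTT/glycerol buffer, and was followed by washing, 0.1% formaldehyde crosslinking, proximity ligation, PCR amplification and Illumina NextSeq500 sequencing. Binding signal is the quotient of each hexamer's read frequency for a factor and its frequency for the tag-only sample.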
# GABPA = target: T2, GABPA (Homo sapiens, UniProt Q06546 1-454)
# T2 sequence: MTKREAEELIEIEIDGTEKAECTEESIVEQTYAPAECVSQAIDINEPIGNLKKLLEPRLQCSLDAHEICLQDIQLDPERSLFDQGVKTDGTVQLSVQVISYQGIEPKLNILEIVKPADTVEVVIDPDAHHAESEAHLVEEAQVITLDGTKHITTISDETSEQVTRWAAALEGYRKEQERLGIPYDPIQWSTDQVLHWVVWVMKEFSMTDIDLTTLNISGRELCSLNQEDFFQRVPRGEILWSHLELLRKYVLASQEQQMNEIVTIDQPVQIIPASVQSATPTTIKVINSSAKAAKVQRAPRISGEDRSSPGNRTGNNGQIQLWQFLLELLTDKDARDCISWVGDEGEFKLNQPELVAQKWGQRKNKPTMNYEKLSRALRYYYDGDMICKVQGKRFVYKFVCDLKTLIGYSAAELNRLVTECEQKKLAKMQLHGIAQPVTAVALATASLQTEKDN
# Procedure, shortened: as §1
# ERG = target: T3, ERG (Homo sapiens, UniProt P11308 1-479)
# T3 sequence: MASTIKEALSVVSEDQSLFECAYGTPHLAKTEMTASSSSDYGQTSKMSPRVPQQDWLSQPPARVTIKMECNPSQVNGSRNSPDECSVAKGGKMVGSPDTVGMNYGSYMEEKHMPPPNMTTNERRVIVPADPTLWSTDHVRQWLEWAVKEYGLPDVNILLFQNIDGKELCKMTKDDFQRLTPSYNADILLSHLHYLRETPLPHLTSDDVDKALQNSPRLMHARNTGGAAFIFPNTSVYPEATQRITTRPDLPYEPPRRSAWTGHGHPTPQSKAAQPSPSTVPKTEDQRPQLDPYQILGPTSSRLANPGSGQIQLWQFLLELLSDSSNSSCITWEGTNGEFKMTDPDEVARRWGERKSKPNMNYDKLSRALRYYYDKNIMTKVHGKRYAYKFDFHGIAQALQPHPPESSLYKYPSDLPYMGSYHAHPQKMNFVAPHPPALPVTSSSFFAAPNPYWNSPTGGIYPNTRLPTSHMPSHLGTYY
# Procedure, shortened: as §1
# ELF1 = ELF1 (Homo sapiens, UniProt P32519 1-619)
# ELF1, sequence (P32519 whole entry): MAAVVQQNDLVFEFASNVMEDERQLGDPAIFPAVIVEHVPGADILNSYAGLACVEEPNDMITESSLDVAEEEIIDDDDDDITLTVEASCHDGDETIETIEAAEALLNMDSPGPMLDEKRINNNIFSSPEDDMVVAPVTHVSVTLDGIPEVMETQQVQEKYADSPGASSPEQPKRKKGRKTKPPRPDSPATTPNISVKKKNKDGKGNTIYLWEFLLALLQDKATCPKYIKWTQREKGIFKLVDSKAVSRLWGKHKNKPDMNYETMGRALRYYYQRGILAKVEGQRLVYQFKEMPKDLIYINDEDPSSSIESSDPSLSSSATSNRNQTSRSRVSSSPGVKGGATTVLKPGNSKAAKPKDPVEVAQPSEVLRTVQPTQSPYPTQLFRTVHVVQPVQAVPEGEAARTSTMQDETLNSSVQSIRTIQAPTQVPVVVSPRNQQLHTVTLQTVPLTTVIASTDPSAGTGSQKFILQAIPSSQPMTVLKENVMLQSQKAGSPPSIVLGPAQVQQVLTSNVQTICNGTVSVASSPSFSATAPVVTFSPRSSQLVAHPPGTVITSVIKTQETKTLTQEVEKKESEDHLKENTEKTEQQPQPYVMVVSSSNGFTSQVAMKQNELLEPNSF
# Procedure, shortened: as §1
# SPI1 = SPI1 (Homo sapiens, UniProt P17947 1-270)
# Procedure, shortened: as §1
# SPIB = SPIB (Homo sapiens, UniProt Q01892 1-262)
# SPIB, sequence (Q01892 whole entry): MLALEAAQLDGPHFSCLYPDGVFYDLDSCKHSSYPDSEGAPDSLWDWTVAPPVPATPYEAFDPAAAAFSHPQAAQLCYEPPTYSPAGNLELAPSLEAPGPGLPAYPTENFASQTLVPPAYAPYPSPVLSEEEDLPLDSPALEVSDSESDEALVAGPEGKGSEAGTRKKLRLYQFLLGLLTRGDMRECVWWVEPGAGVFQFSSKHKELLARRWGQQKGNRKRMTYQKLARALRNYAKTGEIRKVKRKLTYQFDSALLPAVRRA
# Procedure, shortened: as §1
# FEV = target: T4, FEV (Homo sapiens, UniProt Q99581 1-238)
# T4 sequence: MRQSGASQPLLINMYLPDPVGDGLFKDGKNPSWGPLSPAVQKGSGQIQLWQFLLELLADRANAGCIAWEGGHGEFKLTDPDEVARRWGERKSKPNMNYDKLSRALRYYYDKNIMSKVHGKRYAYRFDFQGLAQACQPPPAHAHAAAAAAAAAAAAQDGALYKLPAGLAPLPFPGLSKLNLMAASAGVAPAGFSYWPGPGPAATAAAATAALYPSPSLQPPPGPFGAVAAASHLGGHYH
# Procedure, shortened: as §1
# ETV5 = ETV5 (Homo sapiens, UniProt P41161 1-510)
# ETV5, sequence (P41161 whole entry): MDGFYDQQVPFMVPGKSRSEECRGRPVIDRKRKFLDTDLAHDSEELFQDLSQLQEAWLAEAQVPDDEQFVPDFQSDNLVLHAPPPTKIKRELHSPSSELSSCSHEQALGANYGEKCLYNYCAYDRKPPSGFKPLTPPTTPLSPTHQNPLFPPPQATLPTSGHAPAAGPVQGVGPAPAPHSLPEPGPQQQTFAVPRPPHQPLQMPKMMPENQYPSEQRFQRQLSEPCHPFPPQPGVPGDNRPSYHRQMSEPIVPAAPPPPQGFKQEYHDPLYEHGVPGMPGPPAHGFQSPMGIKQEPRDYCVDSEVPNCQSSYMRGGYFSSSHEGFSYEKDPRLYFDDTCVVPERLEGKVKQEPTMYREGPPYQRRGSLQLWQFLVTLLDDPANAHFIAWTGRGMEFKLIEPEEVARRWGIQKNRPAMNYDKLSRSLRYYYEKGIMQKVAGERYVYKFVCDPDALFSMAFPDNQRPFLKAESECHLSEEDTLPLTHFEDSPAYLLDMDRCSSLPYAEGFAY
# Procedure, shortened: as §1
# ELF4 = ELF4 (Homo sapiens, UniProt Q99607 1-663)
# ELF4, sequence (Q99607 whole entry): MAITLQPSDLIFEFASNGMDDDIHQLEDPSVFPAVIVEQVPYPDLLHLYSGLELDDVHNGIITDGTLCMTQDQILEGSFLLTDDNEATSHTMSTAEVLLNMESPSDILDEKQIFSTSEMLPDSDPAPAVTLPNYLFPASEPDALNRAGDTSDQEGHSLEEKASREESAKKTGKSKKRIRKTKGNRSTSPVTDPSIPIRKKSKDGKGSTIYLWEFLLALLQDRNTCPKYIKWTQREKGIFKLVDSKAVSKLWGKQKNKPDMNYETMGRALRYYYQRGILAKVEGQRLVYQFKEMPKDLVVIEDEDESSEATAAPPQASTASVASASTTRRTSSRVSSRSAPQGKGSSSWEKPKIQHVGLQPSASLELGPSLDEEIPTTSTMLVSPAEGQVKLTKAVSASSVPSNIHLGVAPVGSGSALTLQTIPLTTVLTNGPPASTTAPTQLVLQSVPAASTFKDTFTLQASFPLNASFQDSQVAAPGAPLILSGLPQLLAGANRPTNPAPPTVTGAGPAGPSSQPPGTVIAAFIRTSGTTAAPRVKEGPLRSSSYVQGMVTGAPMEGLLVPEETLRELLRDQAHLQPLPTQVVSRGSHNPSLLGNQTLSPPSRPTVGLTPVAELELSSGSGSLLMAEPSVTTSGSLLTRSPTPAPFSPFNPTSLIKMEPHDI
# Procedure, shortened: as §1
# ELF3 = target: T5, ELF3 (Homo sapiens, UniProt P78545 1-371)
# T5 sequence: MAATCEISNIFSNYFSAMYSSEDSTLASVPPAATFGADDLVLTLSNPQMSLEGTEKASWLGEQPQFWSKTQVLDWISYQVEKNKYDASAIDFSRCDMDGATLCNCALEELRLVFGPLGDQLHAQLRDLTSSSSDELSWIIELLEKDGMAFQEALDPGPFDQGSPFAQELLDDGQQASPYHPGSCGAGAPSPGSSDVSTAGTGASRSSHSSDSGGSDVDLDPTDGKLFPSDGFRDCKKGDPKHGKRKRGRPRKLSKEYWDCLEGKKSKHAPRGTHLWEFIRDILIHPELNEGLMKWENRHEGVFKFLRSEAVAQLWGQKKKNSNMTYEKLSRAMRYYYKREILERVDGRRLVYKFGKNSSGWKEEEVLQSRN
# Procedure, shortened: as §1
# ERF = target: T6, ERF (Homo sapiens, UniProt P50548 1-548)
# T6 sequence: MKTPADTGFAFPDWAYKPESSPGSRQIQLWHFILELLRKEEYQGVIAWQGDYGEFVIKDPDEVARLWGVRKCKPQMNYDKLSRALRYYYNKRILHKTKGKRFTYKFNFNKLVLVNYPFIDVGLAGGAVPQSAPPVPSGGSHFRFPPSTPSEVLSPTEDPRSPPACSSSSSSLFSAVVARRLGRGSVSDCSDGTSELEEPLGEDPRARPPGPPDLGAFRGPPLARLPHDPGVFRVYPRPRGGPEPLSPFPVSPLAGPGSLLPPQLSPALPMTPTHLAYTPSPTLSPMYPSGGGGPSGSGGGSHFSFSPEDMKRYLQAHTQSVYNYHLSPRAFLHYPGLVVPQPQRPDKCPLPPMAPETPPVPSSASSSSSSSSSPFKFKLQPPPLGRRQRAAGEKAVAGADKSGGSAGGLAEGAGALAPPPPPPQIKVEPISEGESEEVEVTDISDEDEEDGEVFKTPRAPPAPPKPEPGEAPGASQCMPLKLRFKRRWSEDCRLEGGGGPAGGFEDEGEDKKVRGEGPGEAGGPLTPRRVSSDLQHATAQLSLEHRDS
# Procedure, shortened: as §1
# ETV3L = target: T7, ETV3L (Homo sapiens, UniProt Q6ZN32 1-361)
# T7 sequence: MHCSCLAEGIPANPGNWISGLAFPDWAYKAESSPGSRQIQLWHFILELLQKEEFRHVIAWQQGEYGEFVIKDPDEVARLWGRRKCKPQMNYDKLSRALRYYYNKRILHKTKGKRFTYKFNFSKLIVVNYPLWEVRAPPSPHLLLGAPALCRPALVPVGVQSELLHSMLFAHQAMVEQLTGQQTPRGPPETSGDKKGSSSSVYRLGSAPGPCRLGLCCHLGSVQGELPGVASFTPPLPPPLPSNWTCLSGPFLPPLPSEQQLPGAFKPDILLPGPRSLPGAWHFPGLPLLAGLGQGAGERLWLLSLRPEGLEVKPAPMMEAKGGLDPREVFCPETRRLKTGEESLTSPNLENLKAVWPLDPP
# Procedure, shortened: as §1
# ETS2 = target: T8, ETS2 (Homo sapiens, UniProt P15036 1-469)
# T8 sequence: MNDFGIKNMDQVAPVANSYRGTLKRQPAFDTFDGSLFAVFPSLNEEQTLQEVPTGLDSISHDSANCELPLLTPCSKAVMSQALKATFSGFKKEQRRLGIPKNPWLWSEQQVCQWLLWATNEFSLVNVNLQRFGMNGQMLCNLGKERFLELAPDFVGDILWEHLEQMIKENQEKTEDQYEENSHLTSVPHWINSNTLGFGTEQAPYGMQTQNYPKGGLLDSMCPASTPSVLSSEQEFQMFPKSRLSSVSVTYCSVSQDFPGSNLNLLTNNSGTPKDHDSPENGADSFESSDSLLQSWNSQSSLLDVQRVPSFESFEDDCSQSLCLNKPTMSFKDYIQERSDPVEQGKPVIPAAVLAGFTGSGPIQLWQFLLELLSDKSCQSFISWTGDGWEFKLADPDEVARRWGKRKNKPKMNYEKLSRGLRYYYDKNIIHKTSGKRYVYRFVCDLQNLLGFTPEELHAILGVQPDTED
# Procedure, shortened: as §1
# SPDEF = target: T9, SPDEF (Homo sapiens, UniProt O95238 1-335)
# T9 sequence: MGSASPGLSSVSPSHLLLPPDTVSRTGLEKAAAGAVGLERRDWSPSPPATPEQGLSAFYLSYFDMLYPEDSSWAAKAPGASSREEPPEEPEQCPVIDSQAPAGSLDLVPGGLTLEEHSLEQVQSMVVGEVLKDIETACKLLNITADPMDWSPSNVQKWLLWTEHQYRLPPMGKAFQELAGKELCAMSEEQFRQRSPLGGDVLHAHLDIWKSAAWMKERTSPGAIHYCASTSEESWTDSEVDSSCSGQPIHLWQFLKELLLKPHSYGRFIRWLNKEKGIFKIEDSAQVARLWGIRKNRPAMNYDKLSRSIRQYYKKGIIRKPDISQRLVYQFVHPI
# Procedure, shortened: as §1
# ETV7 = target: T10, ETV7 (Homo sapiens, UniProt Q9Y603 1-341)
# T10 sequence: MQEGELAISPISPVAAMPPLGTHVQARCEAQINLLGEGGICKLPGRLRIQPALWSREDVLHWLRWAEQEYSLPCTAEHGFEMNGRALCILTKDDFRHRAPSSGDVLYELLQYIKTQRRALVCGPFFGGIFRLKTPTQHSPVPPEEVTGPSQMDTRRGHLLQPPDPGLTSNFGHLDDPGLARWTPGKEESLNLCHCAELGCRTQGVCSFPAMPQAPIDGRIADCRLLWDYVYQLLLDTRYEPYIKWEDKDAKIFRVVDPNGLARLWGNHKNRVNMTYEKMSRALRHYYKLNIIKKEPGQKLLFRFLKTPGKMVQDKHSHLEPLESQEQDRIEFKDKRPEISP
# Procedure, shortened: as §1
# ETV3 = target: T11, ETV3 (Homo sapiens, UniProt P41162-2 1-143)
# T11 sequence: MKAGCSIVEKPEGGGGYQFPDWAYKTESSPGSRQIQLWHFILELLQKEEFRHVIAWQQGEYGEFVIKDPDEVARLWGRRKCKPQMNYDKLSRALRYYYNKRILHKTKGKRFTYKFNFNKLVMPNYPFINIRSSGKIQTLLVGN
# Procedure, shortened: as §1
# ETV6 = ETV6 (Homo sapiens, UniProt P41212 1-452)
# ETV6, sequence (P41212 whole entry): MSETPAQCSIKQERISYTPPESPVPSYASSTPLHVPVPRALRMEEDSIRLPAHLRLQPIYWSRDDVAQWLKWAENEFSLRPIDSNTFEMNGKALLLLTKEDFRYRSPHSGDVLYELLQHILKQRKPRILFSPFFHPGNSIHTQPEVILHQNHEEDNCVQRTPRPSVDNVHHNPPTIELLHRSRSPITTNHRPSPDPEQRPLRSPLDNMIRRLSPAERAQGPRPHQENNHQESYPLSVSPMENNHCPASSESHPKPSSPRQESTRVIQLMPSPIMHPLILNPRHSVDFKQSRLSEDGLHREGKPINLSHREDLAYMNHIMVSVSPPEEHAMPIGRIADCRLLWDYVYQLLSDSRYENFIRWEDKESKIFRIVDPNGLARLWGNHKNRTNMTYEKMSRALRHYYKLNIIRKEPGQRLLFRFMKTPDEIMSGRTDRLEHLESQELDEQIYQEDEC
# Procedure, shortened: as §1
sequence,measurement,setting,value
CCGCAG,binding signal,ELK1,"1.09 fold enrichment (6-mer frequency, TF over GST control)"
same,binding signal,GABPA,"1.13 fold enrichment (6-mer frequency, TF over GST control)"
same,binding signal,ERG,"1.06 fold enrichment (6-mer frequency, TF over GST control)"
same,binding signal,ELF1,"1.01 fold enrichment (6-mer frequency, TF over GST control)"
same,binding signal,SPI1,"1.11 fold enrichment (6-mer frequency, TF over GST control)"
same,binding signal,SPIB,"1.21 fold enrichment (6-mer frequency, TF over GST control)"
same,binding signal,FEV,"1.08 fold enrichment (6-mer frequency, TF over GST control)"
same,binding signal,ETV5,"1.12 fold enrichment (6-mer frequency, TF over GST control)"
same,binding signal,ELF4,"1.07 fold enrichment (6-mer frequency, TF over GST control)"
same,binding signal,ELF3,"1.19 fold enrichment (6-mer frequency, TF over GST control)"
same,binding signal,ERF,"1.12 fold enrichment (6-mer frequency, TF over GST control)"
same,binding signal,ETV3L,"1.02 fold enrichment (6-mer frequency, TF over GST control)"
same,binding signal,ETS2,"1.06 fold enrichment (6-mer frequency, TF over GST control)"
same,binding signal,SPDEF,"1.07 fold enrichment (6-mer frequency, TF over GST control)"
same,binding signal,ETV7,"1.12 fold enrichment (6-mer frequency, TF over GST control)"
same,binding signal,ETV3,"1.07 fold enrichment (6-mer frequency, TF over GST control)"
same,binding signal,ETV6,"1 fold enrichment (6-mer frequency, TF over GST control)"
